Measured values: PubChem BioAssay (Tox21)
Records with an inconclusive call do not appear. Where a call stands in place of a potency, no number is given. Active and inactive are the calls of the source. Unless noted, calls come from the whole dose curve; as a rule, active = well fitted curve in the direction sought with a large enough effect in the repeat runs; inconclusive = weak or mixed curves; inactive = no such curve, though single readings can be large; an effect the other way counts as inactive or inconclusive.

How the values were obtained:
[1] = qHTS assay to identify aromatase inhibitors - cell viability counter screen (AID 743084); details: MCF-7 aro ERE viability, CellTiter-Fluor, 24 h; series mostly up to 70.3 µM;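 note: cells stimulated with testosterone during compound exposure; nearly all actives have a fitted effect of over 55% in size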
[2] = molecular target: Aryl hydrocarbon receptor (Homo sapiens) (UniProt P35869); assay: qHTS assay to identify small molecule that activate the aryl hydrocarbon receptor (AhR) signaling pathway (AID 743085); details: HepG2 AhR-luc (HG2L7.5c1), luciferase, 24 h; series mostly up to 70.3 µM; note: nearly all actives have a fitted effect of over 15% in size; note: potency is the fitted concentration of half-maximal effect;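 for activation: HG2L7.5c1 human HepG2 liver cells with stably integrated DRE-driven firefly reporter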
Procedure, shortened: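 Measured in HG2L7.5c1 cells: CellTiter-Fluor signal (30 min incubation, 37C) for viability, then luciferase luminescence (30 min, room temperature). Compound contact time was 24 h at 37C, following a 5 h pre-incubation.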

[3] = qHTS assay to identify small molecule that activate the aryl hydrocarbon receptor (AhR) signaling pathway - cell viability counter screen (AID 743086); details: HepG2-AhR-luc viability, CellTiter-Fluor, 24 h; series mostly up to 70.3 µM; note: nearly all actives have a fitted effect of over 45% in size; note: potency is the fitted concentration of half-maximal effect
Procedure, shortened: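 Cytotoxicity counter screen: CellTiter-Fluor signal (30 min, 37 C) in 4000 HepG2 cells/well carrying the DRE-luciferase reporter, following 24 h compound exposure at 37 C.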

[4] = molecular target: Peroxisome proliferator-activated receptor gamma (Homo sapiens) (UniProt P37231); assay: qHTS assay to identify small molecule agonists of the peroxisome proliferator-activated receptor gamma (PPARg) signaling pathway (AID 743094; active = well fitted activation curve with a large enough effect in the signal ratio in the repeat runs, not every such curve was filed as active; the % refers to the signal ratio); details: HEK293H PPARg-UAS-bla, beta-lactamase FRET ratio, 17 h; series mostly up to 57 µM
Procedure, shortened: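 HEK293H PPARg-bla cells, 5 h settle at 37C/5% CO2; compound (DMSO) 17 h, 37C; B/G FRET substrate 1 h RT; fluorescence intensity read-out. qHTS format.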

[5] = qHTS assay to identify small molecule antagonists of the peroxisome proliferator-activated receptor gamma (PPARg) signaling pathway - cell viability counter screen (AID 743194); details: PPARg-bla HEK293H viability, CellTiter-Glo luminescence, 17 h, co-treated with 50 nM rosiglitazone; series mostly up to 62.6 µM; note: nearly all actives have a fitted effect of over 55% in size
Procedure, shortened: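 Viability was measured as CellTiter-Glo luminescence in GeneBLAzer PPARg UAS-bla HEK293H cells. These cells had been exposed 17 h at 37 C to compounds together with rosiglitazone at 50 nM final, with the beta-lactamase readout taken in the same wells.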

[6] = qHTS assay for small molecule agonists of the antioxidant response element (ARE) signaling pathway - cell viability counter screen (AID 743203; calls by dose curve; note: nearly all actives have a fitted effect of over 55% in size); details: ARE-bla HepG2 viability, CellTiter-Glo luminescence, 16 h; series mostly up to 73.3 µM
Procedure, shortened: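 Luminescence read-out (CellTiter-Glo, 30 min at room temperature) measured cell viability in the same wells as the ARE beta-lactamase reporter. HepG2 ARE-bla cells were treated with compounds for 16 hrs at 37C/5% CO2.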

[7] = qHTS assay for small molecule activators of the heat shock response signaling pathway - cell viability counter screen (AID 743209); details: HSE-bla HeLa viability, CellTiter-Glo luminescence, 5 h; series mostly up to 62.6 µM; note: nearly all actives have a fitted effect of over 50% in size
Procedure, shortened: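 HSE-bla HeLa; 1500 cells/well; overnight 37 C, 5% CO2; compound 5 h 37 C; LiveBLAzer B/G substrate 2.5 h RT; CellTiter-Glo 30 min RT; luminescence.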

[8] = qHTS assay for small molecule activators of the heat shock response signaling pathway (AID 743210; active = well fitted activation curve with a large enough effect in the signal ratio in the repeat runs, with a control signal flat, not every such curve was filed as active; the % refers to the signal ratio; note: potency is the fitted concentration of half-maximal effect;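 for activation: HeLa cells with beta-lactamase reporter driven by heat shock elements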); details: HeLa HSE-bla reporter, beta-lactamase ratio, 5 h; series mostly up to 62.6 µM
Procedure, shortened: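 Fluorescence from a cleaved B/G FRET substrate (2.5 h, room temp) reports HSE-driven beta-lactamase in HeLa cells treated 5 h at 37 C with DMSO-dissolved compounds.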

[9] = qHTS assay for small molecule agonists of the antioxidant response element (ARE) signaling pathway (AID 743202; active = well fitted activation curve with a large enough effect in the signal ratio in the repeat runs, not every such curve was filed as active; the % refers to the signal ratio; note: potency is the fitted concentration of half-maximal effect); details: HepG2 ARE-bla reporter, beta-lactamase FRET, 16 h; series mostly up to 73.3 µM
Procedure, shortened: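 Beta-lactamase reporter activity, read as fluorescence intensity, reflects ARE/Nrf2 pathway induction in HepG2 cells after 16 h compound exposure at 37 C; substrate loading was 2 h at room temperature.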

[10] = molecular target: Peroxisome proliferator-activated receptor gamma (Homo sapiens) (UniProt P37231); assay: qHTS assay to identify small molecule antagonists of the peroxisome proliferator-activated receptor gamma (PPARg) signaling pathway (AID 743191; calls by dose curve; note: nearly all actives have a fitted effect of over 30% in size); details: HEK293H PPARg-UAS-bla, beta-lactamase ratio, antagonist, 17 h; series mostly up to 62.6 µM
Procedure, shortened: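 Beta-lactamase reporter under UAS control in HEK293H PPARg-bla cells; compound treatment 17 h at 37C. Read-out: fluorescence intensity after 1 h room-temperature incubation with LiveBLAzer B/G FRET substrate.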

Sequence of Aryl hydrocarbon receptor (Homo sapiens) (P35869 whole entry, looked up): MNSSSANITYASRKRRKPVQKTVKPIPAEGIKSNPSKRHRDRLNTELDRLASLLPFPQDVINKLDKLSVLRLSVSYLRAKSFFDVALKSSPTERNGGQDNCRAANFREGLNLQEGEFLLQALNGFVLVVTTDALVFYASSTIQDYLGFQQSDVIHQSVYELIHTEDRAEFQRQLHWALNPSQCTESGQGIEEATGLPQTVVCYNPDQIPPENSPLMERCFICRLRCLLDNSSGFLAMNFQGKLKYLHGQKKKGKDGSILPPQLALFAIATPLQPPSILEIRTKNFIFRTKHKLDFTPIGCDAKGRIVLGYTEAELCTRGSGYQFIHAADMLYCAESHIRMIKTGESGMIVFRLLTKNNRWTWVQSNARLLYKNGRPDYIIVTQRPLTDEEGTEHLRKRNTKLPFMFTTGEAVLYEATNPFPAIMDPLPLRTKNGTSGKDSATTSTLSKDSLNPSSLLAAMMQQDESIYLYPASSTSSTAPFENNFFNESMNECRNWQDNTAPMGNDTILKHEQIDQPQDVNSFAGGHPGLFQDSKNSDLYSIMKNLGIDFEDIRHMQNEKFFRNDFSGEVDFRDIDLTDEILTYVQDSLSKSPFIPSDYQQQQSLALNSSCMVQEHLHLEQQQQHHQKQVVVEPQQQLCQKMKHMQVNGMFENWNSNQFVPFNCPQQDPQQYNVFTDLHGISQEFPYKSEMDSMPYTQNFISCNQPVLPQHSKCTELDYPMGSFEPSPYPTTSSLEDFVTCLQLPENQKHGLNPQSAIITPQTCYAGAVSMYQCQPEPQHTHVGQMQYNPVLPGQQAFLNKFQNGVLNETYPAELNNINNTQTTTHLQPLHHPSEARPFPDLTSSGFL
Sequence of Peroxisome proliferator-activated receptor gamma (Homo sapiens) (P37231 whole entry, looked up): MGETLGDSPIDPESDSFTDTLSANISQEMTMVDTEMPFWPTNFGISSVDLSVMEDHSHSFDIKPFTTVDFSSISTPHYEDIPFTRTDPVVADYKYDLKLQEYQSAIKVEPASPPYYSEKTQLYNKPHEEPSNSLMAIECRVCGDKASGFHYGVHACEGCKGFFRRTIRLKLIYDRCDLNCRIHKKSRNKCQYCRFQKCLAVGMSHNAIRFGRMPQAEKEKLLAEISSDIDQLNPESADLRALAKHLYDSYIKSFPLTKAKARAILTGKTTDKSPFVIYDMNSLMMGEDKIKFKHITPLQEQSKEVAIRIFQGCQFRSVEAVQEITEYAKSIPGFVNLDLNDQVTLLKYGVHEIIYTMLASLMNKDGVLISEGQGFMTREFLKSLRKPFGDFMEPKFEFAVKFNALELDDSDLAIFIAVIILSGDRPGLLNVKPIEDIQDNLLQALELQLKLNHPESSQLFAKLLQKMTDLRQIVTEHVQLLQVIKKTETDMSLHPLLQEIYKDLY

Row | SMILES | Potency [1] | Potency [2] | Potency [3] | Potency [4] | Potency [5] | Potency [6] | Potency [7] | Potency [8] | Potency [9] | Potency [10]
1 | NCc1ccccc1Sc1ccccc1CO | inactive | inactive | inactive | inactive | inactive | inactive | inactive | inactive | – | –
2 | O=CC1CC=CCC1 (stereo unspecified) | inactive | inactive | inactive | inactive | inactive | inactive | inactive | inactive | – | –
3 | N=c1ccn2c(n1)O[C@H]1[C@H](O)[C@@H](CO)O[C@H]12 | inactive | inactive | inactive | inactive | inactive | inactive | inactive | inactive | – | –
4 | O=C(O)c1ccco1 | inactive | inactive | inactive | inactive | – | inactive | inactive | inactive | inactive | –
5 | CCCCc1ncc(/C=C(\Cc2cccs2)C(=O)O)n1Cc1ccc(C(=O)O)cc1 | inactive | inactive | inactive | – | inactive | – | – | – | – | –
6 | O=C(O)C(S)C(S)C(=O)O (stereo unspecified) | inactive | inactive | inactive | – | inactive | inactive | inactive | – | – | –
7 | CC(C)=CCC/C(C)=C/CC/C(C)=C/CO | inactive | inactive | inactive | inactive | – | inactive | – | – | – | –
8 | C=C1[C@H]2CC[C@@H]3[C@H]2C(C)(C)CCC[C@]13C | inactive | inactive | inactive | inactive | inactive | inactive | – | inactive | – | –
9 | CC(C)C[C@H]1C(=O)N2CCC[C@H]2[C@]2(O)O[C@](NC(=O)[C@@H]3C=C4c5cccc6[nH]c(Br)c(c56)C[C@H]4N(C)C3)(C(C)C)C(=O)N12 | inactive | inactive | 26.6 µM (active) | – | inactive | inactive | inactive | inactive | 4.13 µM (active) | –
10 | CC(=O)[O][Al][O]C(C)=O | inactive | inactive | inactive | – | inactive | inactive | – | – | inactive | –
11 | O=C(c1ccc(F)cc1)C1CCN(CCn2c(=S)[nH]c3ccccc3c2=O)CC1 | inactive | inactive | inactive | – | – | inactive | – | 19.6 µM (active) | – | inactive
12 | CCOC(=O)C(F)(F)F | inactive | inactive | inactive | inactive | inactive | inactive | – | inactive | – | –
13 | C1CCCNCCC1 | inactive | inactive | inactive | inactive | inactive | inactive | – | inactive | – | –
14 | CCCn1cnc2c1c(=O)n(CCCCC(C)=O)c(=O)n2C | inactive | inactive | inactive | inactive | – | inactive | inactive | inactive | – | –
15 | c1ccc(-c2ccccn2)nc1 | inactive | inactive | inactive | – | inactive | inactive | inactive | – | – | –
16 | C/C=C/C=C/CO | inactive | inactive | inactive | inactive | – | inactive | inactive | inactive | – | –
17 | CCNc1cc(O)ccc1C | inactive | 30.3 µM (active) | inactive | – | inactive | inactive | – | inactive | – | –
18 | COc1cc(Cl)ccc1Oc1ccc(Cl)cc1Cl | inactive | inactive | inactive | inactive | – | inactive | inactive | inactive | – | –
